Cruzain inh Det = blocks cruzain activity in presence of Triton detergent. P25779. purified cruzain, Z-FR-AMC fluorescence, 0.01% Triton. Potency, µM, usual class: inhibitors. 0.43% of 200,000 active. AID 1478; further: nearly all actives have a fitted effect of over 40% in size
Target sequence (P25779 123-467 limits assumed): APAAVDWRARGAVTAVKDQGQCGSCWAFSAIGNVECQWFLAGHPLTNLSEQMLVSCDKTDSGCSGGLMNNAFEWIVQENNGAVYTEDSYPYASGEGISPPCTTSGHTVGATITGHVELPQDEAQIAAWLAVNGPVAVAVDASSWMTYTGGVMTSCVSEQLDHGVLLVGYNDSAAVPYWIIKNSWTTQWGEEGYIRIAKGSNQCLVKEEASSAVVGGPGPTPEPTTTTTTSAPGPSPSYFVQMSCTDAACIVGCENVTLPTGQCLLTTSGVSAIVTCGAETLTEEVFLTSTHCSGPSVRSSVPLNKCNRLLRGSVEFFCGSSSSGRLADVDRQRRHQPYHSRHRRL
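Z-FR-AMC hydrolysis (2 uM substrate) by cruzain (1.5 nM) monitored kinetically at ex 360/em 450 nm after 15 min room-temperature compound exposure; 0.01% Triton X-100, pH 5.5, 5 mM DTT.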
Cruzain noTriton = blocks cruzain activity in detergent-free assay. P25779. purified cruzain, Z-FR-AMC fluorescence, no detergent. Potency, µM, hits mostly inhibitors. 2.3% of 200,000 active. AID 1476; further: nearly all actives have a fitted effect of over 40% in size
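Detergent-free condition (0.00005% Triton X-100) in acetate buffer pH 5.5 with DTT. 1.5 nM enzyme and compound were pre-mixed 15 min, then 2 uM Z-FR-AMC substrate added; reaction progress from fluorescence change between first and third reads (60 s).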
Hits are given with their value; 0 = inactive; ? = inconclusive. This is a sample that favours compounds with a hit; in the whole collection about 2.5% have one here. The call rests on the fitted dose curve; in most records, active means well fitted curve in the direction sought with a large enough effect; inconclusive means small, poorly fitted or top-dose-only effect, or another doubt; inactive means no such curve, though single readings can be large; an effect the other way counts as inactive or inconclusive.

SMILES	Cruzain inh Det	Cruzain noTriton
COc1cc(NC(=O)c2ccc(Cl)cc2Cl)ccc1-c1cc2ccccc2oc1=O	0	20µM
Cc1nc2cnc(N(C)C)nc2n(CCC#N)c1=O	0	0
CCc1cc2cc(C)ccc2nc1SCC(=O)Nc1cc(C)on1	0	0
NC(N)=Nc1nc(CSCC/C(N)=N\S(N)(=O)=O)cs1	25.1µM	12.6µM
Cc1ccc(CC(=O)N/N=C/c2ccc(OC(=O)c3ccc([N+](=O)[O-])cc3)cc2)cc1	0	?
O=C(c1cc(-c2ccccc2O)on1)N1CCCCC1	0	0
Cc1noc(Cn2c(=O)c3cc4c(cc3n(CC(=O)Nc3ccc(C(C)C)cc3)c2=O)OCO4)n1	0	0
CCOc1ccc(CNC(=O)CCCn2nc(C)c3sc4ccccc4c3c2=O)cc1	0	20µM
CN(C)c1ccc(CN(CC2CCCO2)C(=O)COc2ccccc2Cl)cc1 (configuration not stated)	0	0
CCN1CCN(c2oc(/C=C/c3ccc(OC)c(OC)c3)nc2C#N)CC1	0	20µM
O=C(c1cccc(Cl)c1)N(Cc1cccc(F)c1)C1CCS(=O)(=O)C1 (configuration not stated)	0	0
CCN(CC)C(=S)SCC(=O)Nc1nc(-c2ccccc2)c(-c2ccccc2)o1	0	32µM
CCc1ccc2c(c1)C(c1ccc([N+](=O)[O-])cc1)=NNC(c1ccc(Br)cc1)=N2	0	10µM
CCOC(=O)c1cc(-c2ccccc2)n(-c2cccc(C(=O)NC(C)(C)C)c2)c1C	0	0
COc1ccc(CC(=O)Nc2ccc(-c3noc(-c4ccc(Cl)cc4)n3)cc2)cc1	0	4µM
CN(C)c1ccc(-c2nc(-c3ccncc3)no2)cc1[N+](=O)[O-]	0	0
Cc1nc(C)c(-c2csc(NCc3ccco3)n2)s1	0	0
CCOc1cc(CNC(=O)C(NS(=O)(=O)c2cccs2)C(C)C)cc(OCC)c1OCC (configuration not stated)	0	0
CC(=O)Nc1ccc(NC(=O)c2ccc(COc3ccc4c(C)cc(=O)oc4c3)cc2)cc1	0	0
COc1ccc([C@H]2[C@H](C(=O)C(C)(C)C)N3N=Cc4ccccc4C3C23C(=O)OC(C)(C)OC3=O)cc1 (some centres not stated)	0	0
O=C(O)c1cc(=O)[nH]c(=S)[nH]1	0	0
CCSc1nc(-c2ccc(OC)cc2)nc2c1Cc1c(CO)cnc(C)c1O2	0	0
CCN1CCN(c2cc(C)c3cc(NC(=O)/C=C/c4ccc(C)cc4)ccc3n2)CC1	0	0
O=C(Cn1cnc2c(cnn2-c2ccc(Cl)cc2)c1=O)NCCc1ccccc1	0	25µM
COc1ccc(-c2nc(CCNC(=O)c3cc(OC)c(OC)c(OC)c3)cs2)cc1	0	?
SMILES	Cruzain inh Det	Cruzain noTriton
Cc1ccc(S(=O)(=O)c2nnn3c2nc(NCCc2ccccc2)c2sccc23)cc1	0	0
Cc1ccccc1C(=O)NC(=S)Nc1sc2c(c1C#N)CCC(C)C2 (configuration not stated)	0	16µM
Cc1cc(C)c2sc(NC(=O)c3ccc(S(=O)(=O)N4CCOCC4)cc3)nc2c1	0	0
COc1ccc(Nc2nc(-c3sc(N)nc3C)cs2)cc1	15.8µM	15.8µM
Cc1ccc(CNC(=O)CCCCn2c(=O)c3ccccc3n(Cc3c(C)cc(C)cc3C)c2=O)cc1	0	0
COc1ccc(NC(=O)C2CCN(S(=O)(=O)c3ccc4[nH]c5c(c4c3)CCCCC5)CC2)cc1	0	0
Cc1sc2c(c1C)c(=O)n(-c1ccc(Cl)cc1)c(=O)n2Cc1c(F)cccc1Cl	0	0
COc1ccc(/C=C/c2nc(C#N)c(N3CCC(C(N)=O)CC3)o2)cc1OC	?	32µM
Cc1c(/C=C2\SC(=O)N(CC(=O)Nc3ccc4c(c3)OCO4)C2=O)c2ccccc2n1C	0	?
CC(C)C[C@@H](CC(=O)N[C@@H](CCC(=O)O)CC(=O)O)NC(=O)[C@@H]1CCCC[C@H]1NC(=O)C[C@H](CCCN)NC(=O)C[C@H](Cc1ccccc1)NC(=O)[C@@H]1CNCC[C@H]1N	0	0
COc1ccc(-c2c(C#N)c(SCC(=O)Nc3ccc(C)c(C)c3)nc(C)c2C(=O)Nc2ccccc2)cc1OC	0	?
C[C@@](O)(/C=C/[C@H]1CC=CC(=O)O1)[C@@H](C[C@@H](O)\C=C/C=C\C=C\CO)OP(=O)(O)O	0	0
COc1ccccc1CNC(=O)c1cc2c(s1)-c1ccc(Cl)cc1SC2	0	0
CCOc1ccc(NC(=O)Cn2c(=O)n(CC(=O)NCc3ccccc3Cl)c(=O)c3sccc32)cc1	0	0
CCC(C)NC(=O)c1c(C)oc2ncn(CC(C)C)c(=O)c12 (configuration not stated)	0	0
C[C@@H](C(=O)Nc1ccc2ccccc2c1)[C@@H]1C[C@@]1(C)[C@@H](NS(=O)(=O)c1ccccc1)c1ccccc1	0	?
N#Cc1c(C(F)(F)F)cc(-c2cccs2)nc1SCC(=O)Nc1cccc(C(F)(F)F)c1	0	0
Cc1nc2c(C(=O)NC(C)c3ccccc3)cnn2c(C)c1Cc1ccccc1 (configuration not stated)	0	0
COCCn1c(-c2ccco2)csc1=Nc1cccnc1	0	0
CNc1cc(OC)c(C(=O)N[C@@H]2CCN(Cc3ccccc3)[C@H]2C)cc1Cl	0	0
Cc1ccc2oc(-c3cc(NC(=O)c4ccco4)ccc3Cl)nc2c1	0	0
CCOC(=O)c1cc(-c2ccccc2)n(-c2cccc(C(=O)Nc3cccc(SC)c3)c2)c1C	0	10µM
CCCC1CCC(C2=N/C(=C\c3ccc(OC)c(OC)c3)C(=O)O2)CC1 (configuration not stated)	1µM	2.5µM
O=C(CSc1nc2c([nH]c3ccccc32)c(=O)n1-c1ccc(F)cc1)NCC1CCCO1 (configuration not stated)	0	0
COC(=O)C1=C(C)OC(N)=C(C#N)C1c1ccc(OC)c(OC)c1OC (configuration not stated)	0	0
SMILES	Cruzain inh Det	Cruzain noTriton
Brc1ccc2c(c1)c1cc(Br)ccc1n2CC1CO1 (configuration not stated)	0	0
Nc1ccc2c(c1)N1CCN=C1S2	0	0
COc1ccc(S(=O)(=O)c2c(Nc3ccc(C)cc3)sc(C(=O)c3ccc4c(c3)OCO4)c2N)cc1	0	3.2µM
Cc1c(N=C2NC(=O)/C(=C/c3cccc([N+](=O)[O-])c3)S2)c(=O)n(-c2ccccc2)n1C	0	0
O=C(Nc1nnc(COc2ccc(Cl)cc2)s1)c1cccs1	0	25µM
Cc1cc2oc(=O)cc(CN3CCOCC3)c2cc1C	0	0
C[C@@]1(C(NC(=O)c2ccccc2)c2ccc(-c3ccccc3)cc2)C[C@H]1C1CCCCC1 (some centres not stated)	0	10µM
Cc1ccc(NC(=O)Cn2c(=O)n(Cc3nc(-c4ccccc4)no3)c(=O)c3cc4c(cc32)OCO4)cc1C	0	10µM
Cc1ccc(C)c(Cn2c(=O)n(Cc3ccccc3)c(=O)c3c(C)c(C)sc32)c1	0	0
Cc1cccc(C(=O)Nc2cc3c(cc2C)n(C)c(=O)n3C)c1	0	0
COc1cc(C2C(=O)N(C3CCCCC3)CC(=O)N2C2CCCCC2)ccc1OC(C)C (configuration not stated)	0	0
O=C(c1ccccc1)[C@H]1[C@H](c2ccccc2)[C@@]2(N=C(c3ccccc3)OC2=O)C2c3ccccc3C=NN21 (some centres not stated)	0	10µM
COc1ccc(-n2nc3cc(C)c(NC(=O)c4ccc(-c5ccc(Br)cc5)o4)cc3n2)cc1	0	0
N#C/C(=C\c1c[nH]c2ccccc12)C(=O)Nc1ncc(Cc2ccc(Cl)cc2Cl)s1	0	7.94µM
COc1ccc(CCNc2oc(/C=C/c3ccc(OC)c(OC)c3)nc2C#N)cc1	0	16µM
COc1ccc(NC(=O)C(NS(=O)(=O)c2ccc3c(c2)CCCC(=O)N3)C(C)C)c(OC)c1 (configuration not stated)	0	0

Screens as filed in PubChem BioAssay.
